# Measured values published in PubChem BioAssay (NCI).
# Compounds without any hit were thinned out: in the full panel of roughly 83,000, 20% have a hit.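 Step 1: grow cells in 96-well plates. Step 2: add test compound at a single concentration. Step 3: incubate 48 h. Step 4: record percent growth.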 A number with no mark means an inactive call. Activity calls are given as the source filed them.
# System: RPMI-8226 leukemia
# Experiment: NCI-60 one-dose screen, 48 h (100 = growth as untreated, 0 = no growth, -100 = all killed)
# Settings: 10 µM unless noted
# Procedure: Growth inhibition of the RPMI-8226 human tumor cell line is measured as a screen for anti-cancer activity. Cells are grown in 96 well plates and exposed to the test compound for 48 hours. Compounds are tested at a single concentration, which is 10^-5 M for most compounds. The reported endpoint is percent growth (GI% or GIPRCNT), where numbers from 0 - 100% represent growth inhibition, and numbers from -100% - 0 represent cell death. For example, a value of 40 represents 60% growth inhibition. A value of 0 means no net growth occurred over the course of the experiment. A value of -40 indicates 40% of cells at the beginning of the experiment died by the end of the experiment. A value of -100 means all cells are dead at the end of the experiment.
# NCI-60 Human Tumor Cell Lines Screen was performed using the standard one-dose NCI protocol, which is described in more detail at https://dtp.cancer.gov/discovery_development/nci-60/default.htm.
# Compounds with GIPRCNT values below 10 were considered active. Activity score was based on GIPRCNT using the following formula: […]
# Score is 0 for GIPRCNT values of 100 or above, 50 for GIPRCNT values of 0, and 100 for GIPRCNT values of -100.
row,Structure (SMILES),growth
1,Cc1c(-c2cnc3ccc(Cl)cc3c2C(=O)O)nnn1-c1ccc(Cl)cc1,105%
2,O=C(Cn1cc(CSc2nc3ccccc3o2)nn1)Nc1ccc([N+](=O)[O-])cc1,97.3%
3,COc1cccc(/C=C/C(=O)/C=C(/C=C/c2cccc(OC)c2OC)OB(F)F)c1OC,23.6%
4,CO[C@]12C=C/C(=C(/C(=O)OCc3cccnc3)C(=O)CCCCCCCC[C@]3(OC)C=C/C(=C(/C(=O)OCc4cccnc4)C(=O)CCCCCCCC1)O3)O2,-30.4% (active)
5,COc1ccc(-c2ccc(-c3ccc(C(=N)N)o3)o2)cc1,14.3%
6,O=C1OCC2=C1C(c1cccc(F)c1)c1cc3c(cc1N2CCO)CCC3 (stereo not given),23.3%
7,O=C(/C=C/c1ccc(Cl)cc1)c1ccc(Nc2ccnc3cc(Cl)ccc23)cc1,-41.9% (active)
8,CNC(=O)c1cc(Oc2ccc3nc(NC(=O)c4cc(C(F)(F)F)cc(C(F)(F)F)c4)sc3c2)ccn1,9.36% (active)
9,Cc1ccc2c(n1)C[C@H](C(C)(C)O)CC[C@H]2C,110%
10,COc1cc(CNC(=O)CCCC/C=C/C(C)C)ccc1OCc1cn(-c2ccc(C(F)(F)F)cc2)nn1,53.4%
11,COc1ccc(C2=NN(C=O)C(c3ccc(Oc4nc5c(c(=O)n(C)c(=O)n5C)n4C)c(OC)c3)C2)cc1 (stereo not given),79.6%
12,COC(=O)c1ccc(-n2cc(CCCOS(=O)(=O)c3ccc(F)cc3)nn2)cc1,97.3%
13,COc1cccc(-c2nn(-c3ccccc3)cc2-c2ccnc(-c3cccnc3)c2)c1,67.7%
14,CCOC(=O)CCC(=O)P(=O)(O)O,42.1%
15,CC(CN)[C@@H]1CC[C@]2(CO)CC[C@]3(C)[C@H](CC[C@@H]4[C@@]5(C)CCC(NCCO)C(C)(C)[C@@H]5CC[C@]43C)[C@@H]12 (stereo not given in full),0.0868% (active)
16,Cc1ccc(Nc2nc(N)nc(N)c2N=O)cc1Cl,78.3%
17,CCN(CC)c1ccc(/C=N/NC(=O)c2ccccc2Nc2ccnc(C(F)(F)F)c2)c(O)c1,26.5%
18,CCOc1ccccc1NC(=O)CCC(=O)OC,104%
19,Cn1ccnc1C(=O)/C=C/c1ccc(C(=O)Nc2ccccc2F)cc1,9.83% (active)
20,CCOC(=O)c1c2c(n3ccc(NC(=O)CCN4CCCC4)cc13)C(=O)c1ncccc1C2=O,-31.8% (active)

row,Structure (SMILES),growth
1,O=C1CC2C=CCN2C=C1NC(=O)c1ccccc1 (stereo not given),112%
2,CN1CCN(c2ccc(Nc3ncc4[nH]c(=O)n(Cc5ccccc5N)c4n3)cc2)CC1,105%
3,CN1C(=O)N(C)C2C1NN=c1s/c(=C\c3ccccc3F)c(=O)n12 (stereo not given),20.7%
4,COc1cc(/C=C/c2cc(/C=C/c3ccc(O)c(OC)c3)n(C(=O)Nc3ccc(C)cc3C)n2)ccc1O,-16.7% (active)
5,COc1cccc(C(=O)Nc2cccc(NC(=O)c3ccccn3)c2)c1,101%
6,O=C(Nc1ccc(Cl)cc1)C1=NCCCCN1,96.3%
7,COc1c(O[C@@H]2OC(CO)[C@H](O)[C@H](O)C2O)cc2oc3cc(O)c(CC=C(C)C)c(O)c3c(=O)c2c1CC=C(C)C (stereo not given in full),96.4%
8,CC1(C)C2=C(C(=O)N1Cc1ccccc1)C(c1ccco1)N(C(=O)C1CCC1)CCN2 (stereo not given),106%
9,O=C1NCCS(=O)(=O)/C1=C\C=C\c1cccc(C(F)(F)F)c1,-7.36% (active)
10,C(CCCSC1=NCCN1)CCSC1=NCCN1,107%
11,Cc1cc2c(C(C)C)c(O)c(O)c(/C=N/O)c2c(O)c1-c1c(C)cc2c(C(C)C)c(O)c(O)c(/C=N/O)c2c1O,15%
12,Cn1cc(-c2nc(-c3c[nH]c4ccncc34)cs2)c2cc(F)ccc21,-36.5% (active)
13,Cc1ccc(-c2nn(CC(=O)N3CCOCC3)c(N)c2C#N)cc1,108%
14,COc1cc2c(c(OC)c1OC)CCC(c1cccc(C(=O)Nc3ccccc3Br)c1)O2 (stereo not given),83%
15,O=C(NS(=O)(=O)c1ccccc1)n1cc(-c2ccncc2)c(-c2cc(O)cc(Cl)c2)n1,85.2%
16,Cc1cccc(C)c1NC(=O)Nc1ccccc1,96.1%
17,N=C(N)c1ccc(-c2ccc(-c3ccc(Cl)cc3Cl)s2)nc1,0.186% (active)
18,Cc1ccc(S(=O)(=O)c2nc(-c3ccccc3)oc2S(C)=O)cc1 (stereo not given),-51.3% (active)
19,Nc1ncnc2c1N=C(c1ccc([N+](=O)[O-])cc1)CC(c1ccc3c(c1)OCO3)N2 (stereo not given),71.1%
20,COc1ccc(/C=C/C(=O)c2ccc(-n3cc(CN4CCN(c5cc6c(cc5F)c(=O)c(C(=O)O)cn6C5CC5)CC4)nn3)cc2)cc1,-24.4% (active)
